# Bioassay records (PubChem)
# TDP43 rescue: inhibitors of TDP-43 toxicity in yeast. TDP-43 expressing yeast growth rescue, BacTiter-Glo, 24 h. hit rate 1.8% among 410,000. AID 652104. Potency, µM (highest dose often 46.1 µM), usual class: activators; further: nearly all actives have a fitted effect of over 50% in size
#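 Galactose-induced TDP-43 yeast, OD600=0.02, compound pinned; 24 hr, 30 deg C; BacTiter-Glo luminescence for growth. Inhibitors of TDP-43 toxicity read as activators.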
# FUS suppressor: FUS proteinopathy suppression in yeast | Potency, µM (series often up to 76.6 µM), most hits filed as activators | S. cerevisiae FUS-expressing, growth rescue, OD600, 24 h | hit rate 0.24% among 390,000; further: nearly all actives have a fitted effect of over 55% in size
#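 Cultures pregrown in 2.5% raffinose medium are shifted to minimal medium containing 2% galactose to express toxic FUS. Compounds are tested at several concentrations. After 24hr at 30C, growth is quantified at 600 nm absorbance.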
# Abeta yeast res: compounds reversing amyloid beta toxicity in yeast | AID 1347071 | Potency, µM (titrated, usually from 46.1 µM), usual class: activators | yeast expressing A-beta42, growth rescue, OD600, 48 h; response scale: 0% DMSO, 100% iron-clioquinol control | hit rate 0.063% among 410,000; further: nearly all actives have a fitted effect of over 55% in size
#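 Yeast A-beta toxicity model in growth medium with pinned compounds, 48 h at 30 C; growth read as absorbance at 600 nm. Normalized to FeCl3/clioquinol equimolar mix (positive) and DMSO (negative).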
# Mito fusion yeast: blocks mitochondrial division or promotes mitochondrial fusion | S. cerevisiae fusion-defective mutant growth rescue, CellTiterGlo 48 h | Potency, µM (top dose mostly 46.1 µM), hits mostly activators | hit rate 0.23% among 320,000; further: nearly all actives have a fitted effect of over 45% in size
#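 S. cerevisiae fusion-defective temperature-sensitive mutants (e.g. fzo1-1, mgm1-5) grown 48 h at 37C in YPEG (ethanol/glycerol non-fermentable) medium with 23 nl compound per well; growth rescue read as CellTiterGlo luminescence.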
# aSyn rescue: inhibitors of alpha-synuclein toxicity in yeast; Yeast expressing alpha-synuclein, growth rescue, BacTiter-Glo, 24 h; Potency, µM (series often up to 46.1 µM), usual class: activators; hit rate 0.14% among 370,000; further: nearly all actives have a fitted effect of over 65% in size
#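 Screening used galactose-induced yeast with toxic alpha-synuclein levels, exposed to compound for 24 hr at 30 deg C. Cell growth, read with BacTiter-Glo luminescence, gave the measured signal.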
# Hits are given with their value; n = inactive; u = inconclusive; x = not tested or not shown; [ ] = another dose, or the depositor's remark. Hits are enriched below; roughly 2.2% of the tested compounds scored in any of these assays. The call rests on the fitted dose curve; in most records, active means well fitted curve in the direction sought with a large enough effect; inconclusive means small, poorly fitted or top-dose-only effect, or another doubt; inactive means no such curve, though single readings can be large; an effect the other way counts as inactive or inconclusive.
SMILES,TDP43 rescue,FUS suppressor,Abeta yeast res,Mito fusion yeast,aSyn rescue
COc1ccc(CN2C(=O)NC3(CCCc4ccccc43)C2=O)cc1F (stereo not given),11.2µM,n,n,n,n
CNC(=O)C(=O)Nc1ccc2c(c1)N(S(=O)(=O)c1cccs1)CCC2,15.8µM,n,n,n,n
CCCC(=O)Nc1sc(Cc2ccccc2)c(C)c1C(N)=O,18µM,n,n,u,n
COc1ccc(C)cc1NC(=O)CSCc1ccccc1C,12.6µM,n,n,n,n
Cc1ccc(-n2ncc(C(=O)Nc3ccc4c(c3)OCO4)c2C2CCN(C(=O)OC(C)(C)C)CC2)cc1,n,28.2µM,n,x,x
CCc1nc2nc(C)cc(Nc3cc(C)ccc3C)n2n1,20µM,n,n,x,x
O=c1c2cn[nH]c2nc(SCc2cccc(Br)c2)n1-c1ccc(Cl)cc1,n,35µM,n,x,x
c1ccc2c(-c3csc(-c4ccncc4)n3)c[nH]c2c1,3.98µM,n,n,n,n
Cc1cc(C)c(S(=O)(=O)N2CCN(C(=O)c3ccc(-n4nc(C)c(Cl)c4C)cc3)CC2)c(C)c1,u,16µM,n,x,n
O=C(OCC(=O)N1CCc2ccccc21)c1c2c(nc3ccccc13)CCCCC2,22.4µM,x,n,u,n
Cc1ccc2nc3ccc(N4CCCCCCC4)nn3c(=O)c2c1,22.4µM,n,n,n,n
Cc1ccc(CSc2cn(CC(=O)N3CCCCCC3)c3ccccc23)cc1,n,n,n,x,x
CCN(CC)c1ccc(C(=O)OCC(=O)NC2CCCCC2C)cc1 (stereo not given),n,n,n,n,n
O=[N+]([O-])c1cccc(N/N=C/c2cccc(O)c2O)c1,12.6µM,n,n,n,n
CCOC(=O)[C@]12CCCC=C1N(CCC1=CCCCC1)C(=O)[C@H](CC(=O)NCc1cccc3ccccc13)C2,35.5µM,n,u,x,n
Cc1cc(O)c(C(c2cccc(Cl)c2)N2CCN(c3ccccc3)CC2)c(=O)n1Cc1ccco1 (stereo not given),n,n,n,x,x
Cc1ccc(N2C(=O)[C@@H]3[C@H](C2=O)[C@H]2C=C(C(=O)c4ccccc4)C=CN2[C@@H]3C(=O)c2ccc(Cl)cc2)cc1,n,28µM,n,n,n
CCOc1ccc(CCNC(=O)c2c(C)oc3ncn(CC(C)C)c(=O)c23)cc1,20µM,n,n,x,x
Cc1ccc2nc(-c3ccc(Cl)cc3)c(Cc3ccccc3C(F)(F)F)n2c1,u,n,n,x,n
CC(O)(c1ccccc1)c1nc(-c2ccncc2)cs1 (stereo not given),n,n,n,x,n
O[C@H](COc1ccccc1)CN1CCC(C(O)(c2ccccc2)c2ccccc2)CC1,x,n,x,x,x
COc1ccc(Cn2cc(CN3[C@@H](C)COc4cc(Br)ccc4S3(=O)=O)nn2)cc1,x,n,x,x,x
CCCCN(C)C(=S)Nc1ccc(Oc2ccccc2)cc1,n,x,n,n,n
Fc1cccc(NCc2cccn2-c2nnc(N3CCOCC3)s2)c1,n,n,n,x,22µM
CCn1c(/C=C/N(C(C)=O)c2ccccc2)[n+](CC)c2ccc(Cl)cc21,n,x,n,n,n
SMILES,TDP43 rescue,FUS suppressor,Abeta yeast res,Mito fusion yeast,aSyn rescue
COc1ccc(CNC(=O)C2(C)Cc3c(-c4ccc(C(N)=O)cc4)ccnc3O2)cc1OC (stereo not given),n,n,n,x,n
NC(=S)N/N=C/c1ccc(-c2ccccc2)o1,11µM,n,u,n,n
COc1ccc(/C(N)=N/OC(=O)c2ccc3c(c2)OCO3)cc1,5.62µM,n,n,n,n
CC(C)Cc1cc(C(=O)N2CCN(c3ccc(F)cc3)CC2)no1,22µM,n,n,n,n
Cc1cccc(Nc2nc(N)c([N+](=O)[O-])c(N3CCC(C)CC3)n2)c1,25µM,n,n,n,n
COc1cc2c(cc1OC)C1O[C@](c3ccsc3)(C2)Oc2cc(-c3ccccc3)oc(=O)c21,x,x,x,n[9.22 µM],x
Cc1nc(-c2ccccn2)nc(SCC(=O)c2ccccc2)c1Cl,17.8µM,n,n,n,n
Nc1nc(SCC(=O)N2N=C3/C(=C\c4ccco4)CCCC3C2c2ccco2)n[nH]1 (stereo not given),n,32µM,n,x,n
O=C(CCN1C(=O)c2ccccc2C1=O)N1CCN(c2ccccc2)CC1,n,n,n,n,n
CCCCNC(=O)C[C@@H]1C(=O)N2CCCC3=C2[C@@]1(C(=O)OC)CCCC3,x,n,x,x,x
CCN(CC)CCCNC(=O)c1ccc2c(c1)NC(=O)C(CS(=O)(=O)Cc1ccc(F)cc1Cl)N2 (stereo not given),n,25µM,n,x,x
Cc1ccc(N/C(C(Cl)=C(Cl)Cl)=C(/Cl)[N+](=O)[O-])c(C)c1,12.6µM,n,n,x,n
O=[N+]([O-])c1nn(-c2ccc(Cl)cc2)n(O)c1=NCc1ccccc1Cl,u,n,n,n,n
COc1ccc(NC(=O)CSc2ncc(-c3ccc(Cl)cc3)[nH]2)cc1OC,n,n,n,x,x
NC(=S)N=Nc1c(O)n(Cc2ccccc2)c2ccccc12,n,n,n,n,n
CCOc1cc(-c2nc(-c3ccccc3)c(-c3cc([N+](=O)[O-])ccc3C)[nH]2)ccc1O,n,u,n,14µM,n
COc1ccc(-n2ncc3c(N4CCN(c5cccc(C)c5)C(C)C4)ncnc32)cc1 (stereo not given),n,n,n,x,x
CCOc1ccc(CCNC(=O)c2ccc3c(c2)c(C)c(C)n3C)cc1,n,n,n,x,x
Cc1ccc(O)c(N=NC2=C(O)CC(C)(C)CC2=O)c1,n,x,u,n,7.1µM
CC(=O)Nc1ccc(NC(=O)C2(C)Cc3c(-c4ccc(NC(C)=O)cc4)ccnc3O2)cc1 (stereo not given),n,n,n,x,n
Cc1ccc(-n2ncc(C(=O)NCc3ccc4c(c3)OCO4)c2C2CCN(C(=O)OC(C)(C)C)CC2)cc1C,n,25.1µM,n,x,x
c1ccc(Oc2ccc(-c3ccn[nH]3)cc2)cc1,14µM,n,n,n,n
Cc1nc(NC(=O)c2ccco2)sc1-c1csc(Nc2ccc(Cl)cc2)n1,u,22.4µM,n,n,n
C=CCn1c(O)c(N=NC(=S)Nc2ccccc2F)c2ccccc21,n,n,u,n,n
CCc1cc(Cn2nc(-c3ccccc3)cc2C(=O)NCCOC)on1,n,n,n,n,n
Cc1ccc(-c2nc3ncccn3c2NC(=O)c2cccc(C)c2)cc1,x,n,x,x,x
C=CCOc1c(Br)cc(CNc2ccc(NC(=O)C(C)C)c(OC)c2)cc1OCC,n,14µM,n,n,n
COc1ccc(S(=O)(=O)N(CC(=O)Nc2cccc(C(F)(F)F)c2)c2ccc(C)cc2)cc1,n,u,n,x,x
C[C@@H](C(=O)NCCc1ccccc1)N1C(=O)N2CCc3c([nH]c4ccccc34)[C@@]2(C)C1=O,35µM,n,n,n,u
CCOc1ccc(CNC(=O)C2CCN(C(=O)N3CC(CC)Oc4ccccc43)CC2)cc1 (stereo not given),n,n,n,x,x
